Compound activity (PubChem BioAssay)
VLA-4 antagonist: inhibition of LDV-FITC ligand binding to human VLA-4 integrin | inhibition, % at 10 µM (by protocol) | Jurkat cells, LDV-FITC binding with Mn2+, flow cytometry; 100% = Mn2+-driven binding gain fully reversed | 24,000 compounds, 0.2% hits;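 active means inhibition above 50%; inconclusive means compound itself fluorescent, judged against control cell fluorescence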;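 further: 0% = Mn2+ stimulated cells lacking compound and 100% = ligand binding without Mn2+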
Target sequence (P13612 whole entry, looked up): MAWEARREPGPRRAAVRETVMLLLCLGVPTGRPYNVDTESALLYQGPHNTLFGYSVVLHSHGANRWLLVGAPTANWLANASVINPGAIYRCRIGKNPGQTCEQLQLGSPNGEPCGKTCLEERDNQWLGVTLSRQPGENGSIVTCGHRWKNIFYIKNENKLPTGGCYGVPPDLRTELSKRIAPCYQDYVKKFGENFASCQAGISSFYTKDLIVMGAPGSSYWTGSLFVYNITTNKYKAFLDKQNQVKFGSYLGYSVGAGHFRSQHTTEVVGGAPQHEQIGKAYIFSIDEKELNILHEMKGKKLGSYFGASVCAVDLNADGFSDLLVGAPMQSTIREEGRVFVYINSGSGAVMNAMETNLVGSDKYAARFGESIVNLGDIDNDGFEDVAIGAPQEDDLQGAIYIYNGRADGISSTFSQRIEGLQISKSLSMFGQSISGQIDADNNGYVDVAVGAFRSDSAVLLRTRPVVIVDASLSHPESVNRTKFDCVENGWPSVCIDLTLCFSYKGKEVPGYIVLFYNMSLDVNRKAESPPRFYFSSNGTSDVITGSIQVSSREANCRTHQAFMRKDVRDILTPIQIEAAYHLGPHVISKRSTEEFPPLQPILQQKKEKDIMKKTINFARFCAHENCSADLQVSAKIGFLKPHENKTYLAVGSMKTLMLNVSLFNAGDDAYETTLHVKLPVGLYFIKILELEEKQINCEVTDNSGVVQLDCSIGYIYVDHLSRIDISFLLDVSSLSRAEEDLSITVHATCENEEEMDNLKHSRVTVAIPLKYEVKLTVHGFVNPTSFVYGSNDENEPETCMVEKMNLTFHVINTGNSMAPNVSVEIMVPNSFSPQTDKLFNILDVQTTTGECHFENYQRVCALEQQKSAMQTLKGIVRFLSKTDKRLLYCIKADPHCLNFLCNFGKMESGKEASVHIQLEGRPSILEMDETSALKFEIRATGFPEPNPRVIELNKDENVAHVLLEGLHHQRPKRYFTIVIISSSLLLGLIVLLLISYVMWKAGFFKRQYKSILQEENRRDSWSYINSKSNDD
26S disassembly: blocks ATP-dependent breakdown of the yeast 26S proteasome; AID 751; anti-FLAG beads, GFP-proteasome disassembly, flow cytometry; 24,000 compounds, 0.2% hits; inhibition of disassembly, % (concentration not given with the values);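 active means inhibition of disassembly above about 33%, limit read from the data; inconclusive means likely self-fluorescent, control bead median signal at least 40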;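 further: plate controls were ATP control with full disassembly for no effect and ATP-gamma-S intact proteasomes for full effect; higher percent means more bead fluorescence retained so stronger block of disassembly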
Autofluor Jurkat: compound fluoresces in Jurkat cells, VLA-4 screen interference | compound autofluorescence, flow cytometry; stronger effect = higher value; 1 = vehicle-only cell background | fluorescence ratio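 (tested at 10 µM compound in the well)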 | 24,000 compounds, 0.61% hits | AID 576;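 active means fluorescence ratio above 2.44, which is 1 plus 3 SD of all ratios; inconclusive means signal too bright to measure linearly, ratio around 10 or more; inactive means fluorescence ratio below 2.44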;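 further: green fluorescence of cells measured with 488 nm excitation and 530 nm emission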
VLA-4 agonist: allosterically activates the human VLA-4 integrin; Jurkat cells, LDV-FITC binding, flow cytometry; activation, % at 10 µM (by protocol); 24,000 tested, under 10 active;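 active means fluorescent ligand binding to cells raised by more than 40% of the manganese-induced maximum; inconclusive means compound's own fluorescence above 85% of the ligand control signal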;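 further: 0% = ligand binding without compound and 100% = manganese-stimulated maximal binding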
Numbers without * were called inactive; ? = inconclusive. Hits are enriched below; roughly 1.1% of the tested compounds scored in any of these assays.

SMILES	VLA-4 antagonist	26S disassembly	Autofluor Jurkat	VLA-4 agonist
CCOc1ccc(C2N(c3ccc(F)cc3)C(=O)C3CCCN32)cc1OC (centres undefined)	-23.0	50.9*	1.06	3.0
CCOC(=O)N1CCC(NS(=O)(=O)c2cc3c(cc2Cl)NC(=O)CO3)CC1	?	0.1	5.09*	?
O=C(Nc1ccc(Cl)c(C(F)(F)F)c1)C1CCCN(S(=O)(=O)c2cnc[nH]2)C1 (centres undefined)	?	-1.7	1.31	?
CC1Cc2ccccc2N1S(=O)(=O)c1cnc[nH]1 (centres undefined)	?	3.5	1.46	?
CCOC(=O)c1sc(NC(=O)CSc2nc3c(cc2C#N)CCC3)c(C#N)c1C	-23.0	1.0	1.02	-0.5
Nc1nc2n(n1)C(c1ccccc1Cl)CC(c1ccc(F)cc1)N2 (centres undefined)	?	0.5	2.72*	?
Oc1[nH]c2ccccc2c1/C=N/c1nccs1	?	16.6	9.62*	?
COC(=O)c1sc(N2C(=O)C(O)=C(C(=O)c3ccc(C)o3)C2c2ccc(F)cc2)nc1C (centres undefined)	?	10.9	3.77*	?
COc1ccc(-c2c(=O)n(OCc3ccccn3)c3ccccc3[n+]2[O-])cc1OC	?	0.0	2.5*	?
O=C(Cn1cc2c(n1)CCCC2)Nc1cc(-c2cccc(Cl)c2)no1	-12.0	0.7	1.1	3.0
CN1CC=C2C(C#N)=C(N)C(C#N)(C#N)C(c3cccc(Cl)c3Cl)C2C1 (centres undefined)	?	17.3	2.73*	?
CCN(CC)CCCNC(CC(=O)O)C(=O)O (centres undefined)	14.0	0.1	1.09	-11.0
COc1ccc(-c2nnc(Nc3nc4c(OC)cccc4s3)o2)c(OC)c1	68.0*	-0.8	1.13	5.0
COc1ccc(-c2nc(N3CCCC3)nc3nn4c(C)cc(C)nc4c23)cc1	-11.0	6.5	1.05	2.0
Cc1cc2oc3c(c(=O)c2cc1C)C(c1ccc(C(C)C)cc1)N(CCCN1CCOCC1)C3=O (centres undefined)	6.0	0.4	1.05	-8.0
COc1ccc(N2CCN(Cc3nc4c(c(=O)n(C)c(=O)n4C)n3Cc3ccccc3C)CC2)cc1	-9.5	-0.4	0.96	4.0
CCOc1cc(C2NC(=O)N(C)C(C)=C2C(=O)OC)cc(Br)c1O (centres undefined)	?	16.4	4.35*	?
CCOc1cc2[nH]c(=O)n(CC3CCC(C(=O)NC(C)CC)CC3)c(=O)c2cc1OCC (centres undefined)	63.0*	1.7	1.03	-9.0
C/C(=N\O)C(=O)NCc1ccncc1	?	-4.1	6.16*	?
CCOC(=O)c1nnn(-c2nonc2N)c1CSc1ccccn1	?	0.1	1.08	-3.5
COc1ccc(-c2nc(C(N)=O)c3[nH]c(=O)n(-c4cccc(Cl)c4)c3n2)cc1OC	?	5.4	4.55*	?
Cn1c2ccccc2c2c(C(=O)O)cn(C3CCCC3)c(=O)c21	51.0*	0.4	1.13	-21.0
O=C(O)CCCNc1cc(N2CCC3(CC2)OCCO3)c2noc3c2c1C(=O)c1ccccc1-3	?	-3.2	5.17*	?
NC(=O)c1oc2ccccc2c1NC(=O)c1nc2ccccc2s1	?	9.5	5.39*	?
Cc1cc(N2C(=O)C(O)=C(C(=O)c3ccc(C)o3)C2c2cccs2)no1 (centres undefined)	-21.0	-0.2	1.09	6.0
SMILES	VLA-4 antagonist	26S disassembly	Autofluor Jurkat	VLA-4 agonist
Cc1[nH]c(=O)[nH]c1C(=O)CCCCC(=O)OCC(=O)Nc1ccccn1	22.0	-0.8	0.93	-1.0
CC(=O)C(Sc1nc(-c2ccco2)nc2c1c(=O)n(C)c(=O)n2C)C(=O)N(C)C (centres undefined)	-8.0	-1.1	1	0.0
C/C(O)=c1/ccc2cccc3nc(C)nc1c23	?	17.0	3.5*	?
N#Cc1cc2c(nc1SCC(=O)Nc1sc3c(c1C#N)CCC3)CCCCC2	-9.7	104.6*	1.07	-0.3
CCCN1Cc2cccc(C(=O)Nc3ccc(N4CCN(CC)CC4)cc3)c2C1=O	-2.0	6.1	1.03	-5.0
COc1ccccc1OC(=O)c1ccc(SC)cc1OC	-11.5	-0.6	1.12	-2.0
CCOC(=O)N1CCN(c2c(NCCCN(CC)Cc3ccccc3)c(=O)c2=O)CC1	-23.0	-0.9	1.01	4.0
CCOc1ccc2nc(N3CCC(C(=O)N4CCN(c5ccccn5)CC4)CC3)sc2c1	53.6*	0.6	1.29	-16.8
CCOC(=O)C1CCCN(C(=O)c2cc3c(=O)n4cccc(C)c4nc3n2C)C1 (centres undefined)	-2.3	-0.2	1.13	6.0
CCOc1ccc(NC(=O)c2oc3ccccc3c2NC(=O)C2CC2)cc1	4.0	1.8	1.3	-7.0
COc1ccc(C2C=C(c3ccc(Br)s3)Nc3ncnn32)cc1OC (centres undefined)	?	3.6	3.32*	?
CCOC(=O)CCCCC(=O)c1[nH]c(=O)[nH]c1CSc1nc2ccccc2[nH]1	55.0*	0.0	1.03	1.0
COc1ccc(NC(=O)CSc2ccccn2)cc1OC	2.5	-4.9	1.03	-2.0
CCOc1ccc(C2CC(c3cccc(OC)c3)Nc3ncnn32)cc1 (centres undefined)	10.0	-1.1	1.05	1.0
Cc1cc(O)c(-c2cc(C(=O)Nc3ccc(S(=O)(=O)N4CCOCC4)cc3)[nH]n2)cc1C	56.0*	-0.5	1.14	-24.0
Cc1ccccc1-n1c(=O)cc(N2CCC3(CC2)OCCO3)[nH]c1=O	-7.0	0.9	1.07	3.0
COc1cccc(-n2nnc3c(=O)n(CC(=O)N4CCC(Cc5ccccc5)CC4)cnc32)c1	74.0*	1.4	1.05	-5.0
CCOc1cc(C(=O)NCc2ccncc2)cc(OCC)c1OCC	-8.0	-2.1	1.06	2.0
O=S(=O)(c1cnc[nH]1)N1CCc2ccccc21	?	2.5	3.08*	?
CCOc1cc2c(cc1OCC)C(c1cc(OC)c(O)c(OC)c1)NCC2 (centres undefined)	-29.5	2.3	0.99	7.5
CCOc1ccc(C2N(c3ccc(OC)cc3)C(=O)C3CCCN32)cc1OC (centres undefined)	-2.0	-1.2	1.03	-3.0
O=C(c1coc(=O)c2ccccc12)N1CCN(Cc2ccccc2)CC1	?	-0.7	1.08	?
CCOc1ccc2nc(N3CCC(C(=O)N4CCN(c5ncccn5)CC4)CC3)sc2c1	11.0	-0.4	1.12	-7.0
CCOc1ccc(/C=c2\sc3nc(-c4ccco4)nn3c2=O)cc1OCC	10.0	41.7*	1.2	0.0
Cc1cc(Cn2ccnc2)c(C)cc1Cn1ccnc1	-9.0	-0.8	1.02	-2.0
COc1cc(OC)cc(-c2nnc(Nc3nc4c(F)cccc4s3)o2)c1	-21.3	0.9	1.1	6.7
CCOC(=O)N1CCN(c2cc(NCCC(=O)O)c3c4c(onc24)-c2ccccc2C3=O)CC1	?	-3.0	4.61*	?
CCOC(=O)N1CCC(NS(=O)(=O)c2ccc3c(c2)OCC(=O)N3)CC1	4.0	0.4	1.09	-6.0
COc1ccc(-c2nnc(Nc3nc4c(OC)cccc4s3)o2)cc1	65.5*	-0.8	1.1	1.0
